In one test the target is Albumin (Bos taurus) (UniProt P02769). Description: bovine serum albumin binders on microarray, profiling panel, artefact control for SMM control protein annotation, biochemical, small-molecule microarray, Alexa647 label, 635/667 nm fluorescence (AID 1118).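 Note: score merges 667 nm emission intensity and signal-to-noise per printed compound spot.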 As to conditions: BSA-A647 binding, fluorescence 635 nm, higher = more signal.
The nature of test [1]: small-molecule microarray binders of probe aXIP, primary screen, biochemical, NeuroSMM set, 635/667 nm fluorescence (AID 1119).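 Note: probe is the protein aXip251-270 applied at 1 µg/mL to compound-printed slides; binding of probe to printed compounds measured as 667 nm fluorescence plus signal to noise.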 The following applies: higher = more signal, called active from +8 up or from −8 down.
The nature of test [2]: small-molecule binders of probe aNOTCH3, primary screen, biochemical, small-molecule microarray, 635/667 nm fluorescence (AID 1120).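 Note: probe is a biotin-tagged antibody raised against NOTCH3 rather than NOTCH3 protein; score merges spot fluorescence near 667 nm with spot signal to noise.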 As to conditions: higher = more signal.
Test [3] can be described thus: small-molecule binders of probe aNOTCH2, primary screen, biochemical, small-molecule microarray, 635/667 nm fluorescence (AID 1121).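 Note: score merges feature fluorescence read at 667 nm with its signal to noise.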 The following applies: higher = more signal.
Test [4] has as its target Carbonic anhydrase 2 (Homo sapiens) (UniProt P00918). Description: CAII small-molecule binders, profiling panel, biochemical, small-molecule microarray, Alexa647-labelled CAII (AID 1122). As to conditions: CAII-A647 binding fluorescence, higher = more signal.
The nature of test [5]: COS7 lysate on small-molecule microarray, probe aHis, 635 nm (AID 1123).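 Note: z-score combines 667nm fluorescence intensity with signal-to-noise per printed compound spot.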 As to conditions: COS7 cell lysate, fluorescence, higher = more signal.
Test [6] in a line: compound binding in COS7 lysate, probe aLAP1, primary screen, cell lysate, small-molecule microarray (AID 1124).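 Note: lysate comes from COS7 cells expressing LAP1 and is applied at 0.3 µg/mL; score merges spot fluorescence near 667 nm with signal-to-noise over triplicate slides.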 The following applies: probe aLAP1, fluorescence, higher = more signal.
In the next test the test system is Sam68 (KHDRBS1). Description: Sam68 small-molecule binders, primary screen, biochemical, small-molecule microarray, 635 nm fluorescence (AID 1125).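 Note: score merges 667 nm channel intensity with signal to noise over triplicate slides.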 As to conditions: small-molecule microarray binding, higher = more signal.
Test [7] concerns Chordin-like protein 2 (CHRDL2). Description: CHRDL2 small-molecule binders, primary screen, biochemical, small-molecule microarray, 635 nm fluorescence (AID 1126).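 Note: printed compound slides probed with Chrdl2 protein at 4 µg/mL for 1 h at 4 C; score merges 667 nm emission intensity with signal to noise over three replicate slides.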 As to conditions: small-molecule microarray binding, fluorescence 635 nm; higher = more signal.
For test [8], the target named is Concanavalin-A (Canavalia ensiformis) (UniProt P02866). Description: ConA small-molecule binders, primary screen, artefact control for SMM control protein annotation, biochemical, small-molecule microarray, Alexa647 label, 635 nm (AID 1127).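 Note: z combines 667 nm emission intensity with signal-to-noise across three replicate slides.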 The following applies: ConA-A647 binding fluorescence, higher = more signal.
Sequence of Concanavalin-A (Canavalia ensiformis) (P02866 whole entry, looked up): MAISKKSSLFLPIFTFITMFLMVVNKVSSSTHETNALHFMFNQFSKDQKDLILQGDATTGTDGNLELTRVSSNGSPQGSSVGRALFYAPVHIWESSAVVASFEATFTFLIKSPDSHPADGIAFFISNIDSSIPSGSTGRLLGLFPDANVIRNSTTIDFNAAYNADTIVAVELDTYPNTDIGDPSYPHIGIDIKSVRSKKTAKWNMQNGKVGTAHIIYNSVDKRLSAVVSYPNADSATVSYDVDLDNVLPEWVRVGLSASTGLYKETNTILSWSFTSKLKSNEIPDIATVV

Active and inactive are the calls of the source.

Sequence of Albumin (Bos taurus) (P02769 whole entry, looked up): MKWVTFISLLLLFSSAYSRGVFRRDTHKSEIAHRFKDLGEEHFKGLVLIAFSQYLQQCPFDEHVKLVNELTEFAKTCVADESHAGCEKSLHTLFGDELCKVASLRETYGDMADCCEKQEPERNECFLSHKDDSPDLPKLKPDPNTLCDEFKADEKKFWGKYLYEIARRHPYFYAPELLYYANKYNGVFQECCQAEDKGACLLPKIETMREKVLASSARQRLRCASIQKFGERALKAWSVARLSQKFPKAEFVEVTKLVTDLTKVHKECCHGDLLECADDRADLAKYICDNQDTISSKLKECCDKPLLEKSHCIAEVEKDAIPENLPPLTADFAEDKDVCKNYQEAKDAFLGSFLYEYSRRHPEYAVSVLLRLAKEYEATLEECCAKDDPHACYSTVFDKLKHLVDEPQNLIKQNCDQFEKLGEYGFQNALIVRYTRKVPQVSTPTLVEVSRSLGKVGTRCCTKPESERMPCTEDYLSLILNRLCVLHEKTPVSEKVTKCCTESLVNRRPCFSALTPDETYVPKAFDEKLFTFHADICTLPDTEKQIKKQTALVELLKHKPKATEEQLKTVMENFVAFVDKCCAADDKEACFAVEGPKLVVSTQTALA

`CCN(CC)c1ccc(N2CC=CC34O[C@@H]5C=CCOC(=O)[C@@H]5[C@H]3C(=O)N(CCO)[C@@H]4C2=O)cc1` (stereo not given in full): the composite z-score was -0.869 with Albumin (Bos taurus); 0.0035 in [2]; -0.24 in test [3]; 0.913 in test [4]; -0.368 in test [5]; -0.714 in [6]. Moreover, the results for the composite z-score (in the test on Sam68 (KHDRBS1); in [7]; in [8]) were -0.683, -1.83 and -1.14, respectively. In test [1], the composite Z-score is 2.39 (inactive).

For the compound `CN(C)CCCCNC(=O)[C@H]1C[C@H]2C(=O)N[C@@H](Cc3ccccc3)C(=O)N2[C@H]1c1cccc(OCCO)c1`, the composite z-score was -0.598 with Albumin (Bos taurus); -0.199 in test [2]; -0.117 in test [3]; 0.627 in [4]; -0.185 in test [5]; -0.507 in [6]. Further, the composite z-score in the test with Sam68 (KHDRBS1) is -1.16; in test [7] it was 0.739; in [8], 0.696. In addition, the composite Z-score in test [1] is -0.162 (inactive).

For `C=C(COC)/C(=C/C[C@@H](OC(C)=O)c1ccccc1OCCO)c1cc(C(=O)OC)ccc1OC`, the composite z-score is 0.27 with Albumin (Bos taurus); 0.213 in test [2]; -0.122 in test [3]; 0.388 in test [4]; 0.283 in [5]; 0.0845 in test [6]. Moreover, the composite z-score with Sam68 (KHDRBS1) was 0.844; in test [7], -0.183; in [8], 0.369. For the same compound, the composite Z-score in test [1] was 1.02 (inactive).

Turning to `CC(C)[Si](C#CCCCC#N)(O[C@H](c1ccccc1)c1cn([C@H](C)c2ccccc2)nn1)C(C)C`, the composite z-score in the test with Albumin (Bos taurus) is 0.221; in test [2] it was 0.0357; in test [3], -0.0405; in test [4], 0.506; in test [5] it was 0.879; in test [6], 0.0714. Besides, the composite z-score in the test on Sam68 (KHDRBS1) was determined as 1.24; in test [7], 0.293; in test [8], 0.444. Also, in [1], the composite Z-score is -0.0102 (inactive).

With `C=CC(CO)NC(=O)OCC1c2ccccc2-c2ccccc21` (stereo not given), the composite z-score was -0.335 with Albumin (Bos taurus); 0.0242 in [2]; -0.108 in test [3]; -0.192 in test [4]; 0.121 in [5]; -0.0184 in test [6]. Further, the composite z-score with Sam68 (KHDRBS1) was 0.0668; in [7] it was 0.566; in test [8], 0.47. The composite Z-score in test [1] is 0.314 (inactive).

Turning to `C=C(CCCC)C(=O)CC[C@H](OC(=O)c1cccnc1)c1ccc(CO)o1`, the composite z-score in the test with Albumin (Bos taurus) is 0.133; in [2], 0.19; in test [3], -0.0323; in test [4], 0.555; in test [5] it was 1.07; in [6], 1.06. Moreover, the figures for the composite z-score (in the test on Sam68 (KHDRBS1); in test [7]; in [8]) were 1.3, 0.608 and 1.1, respectively. In test [1], the composite Z-score was 0.0385 (inactive).

Regarding `COCC(=C=CC[C@@H](O)c1cccc(OCCO)c1)C[C@@H](O)COCc1ccccc1`, the composite z-score with Albumin (Bos taurus) amounted to 0.809; in test [2] it was 0.381; in [3] it was 0.121; in test [4], 0.552; in test [5] it was 3.68; in test [6], 0.684. Besides, the composite z-score was 0.92 in the test on Sam68 (KHDRBS1), -0.69 in test [7] and 0.132 in [8]. In addition, the composite Z-score in [1] was -1.85 (inactive).

As to `COCCOC(=O)N1C(=O)[C@@]2(c3ccccc31)[C@H](C(N)=O)[C@H]1C(=O)O[C@H](c3ccccc3)[C@H](c3ccccc3)N1[C@@H]2c1ccc(OCCO)cc1`, the composite z-score in the test with Albumin (Bos taurus) is 0.787; in test [2] it was -0.0055; in test [3], -0.123; in test [4], 0.508; in [5] it was 1.74; in [6] it was 0.103. Further, the composite z-score with Sam68 (KHDRBS1) came to 1.31; in [7] it was 0.33; in test [8] it was 1.15. The composite Z-score in [1] was 1.32 (inactive).

As for `COCCOC(=O)N1C(=O)[C@@]2(c3cc(C#CC4(O)CCCCCC4)ccc31)[C@H](c1ccccc1OCCO)N1[C@H](c3ccccc3)[C@H](c3ccccc3)OC(=O)[C@H]1[C@@H]2C(=O)N1CCCCCCC1`, the composite z-score in the test with Albumin (Bos taurus) came out at 0.187; in [2], 1.07; in [3], 0.513; in test [4] it was 0.497; in [5] it was 2.16; in test [6] it was 0.364. The composite z-score is 1.29 in the test with Sam68 (KHDRBS1), 0.905 in test [7] and 0.992 in [8]. Also, the composite Z-score in test [1] is 0.961 (inactive).

As for `COC(=O)[C@@]1(CCS(=O)(=O)c2ccccc2)N=C(c2ccc(OCCCO)cc2)O[C@H]1c1ccccc1N=[N+]=[N-]`, the composite z-score with Albumin (Bos taurus) turned out to be 0.827; in test [2] it was 0.0237; in test [3], 0.0196; in [4], 0.356; in test [5], 2.92; in test [6] it was 0.406. For the same compound, the composite z-score came to 1.3 in the test on Sam68 (KHDRBS1), 0.889 in test [7] and 1.11 in test [8]. Besides, the composite Z-score in test [1] was -0.0127 (inactive).

Consider `NC(=O)[C@@]1(CCS(=O)(=O)c2ccccc2)COC(c2ccc(OCCCO)cc2)=N1`, for which the composite z-score is 0.336 with Albumin (Bos taurus); 0.119 in test [2]; 0.327 in test [3]; 0.445 in test [4]; 0.043 in test [5]; -0.84 in test [6]. Moreover, the composite z-score in the test on Sam68 (KHDRBS1) was -0.0922; in [7], -0.536; in test [8] it was 0.411. In addition, the composite Z-score in [1] is -0.823 (inactive).

For `COC(=O)[C@@]1(CCC(=O)OC(C)(C)C)N=C(c2ccc(OCCCO)cc2)O[C@H]1c1ccccc1CN=[N+]=[N-]`, the composite z-score with Albumin (Bos taurus) was -0.0515; in test [2], -0.0984; in [3], -0.0786; in test [4], 0.743; in test [5], 1.41; in test [6], 0.348. The results for the composite z-score (in the test on Sam68 (KHDRBS1); in [7]; in [8]) were -0.126, -0.141 and 0.855, respectively. Also, the composite Z-score in [1] was 0.69 (inactive).

`COc1ccc(C#Cc2ccc3c(c2)[C@]2(C(=O)N3)[C@H](c3ccc(OCCO)cc3)N3[C@H](c4ccccc4)[C@H](c4ccccc4)OC(=O)[C@H]3[C@@H]2C(=O)O)cc1`: the composite z-score with Albumin (Bos taurus) is -0.0067; in test [2] it was 1.18; in test [3], -0.0907; in test [4], 0.653; in test [5], 3.18; in test [6] it was 0.811. Further, the composite z-score with Sam68 (KHDRBS1) was determined as 1.3; in test [7], 0.234; in test [8], 0.761. For the same compound, in test [1], the composite Z-score is -0.221 (inactive).

For the compound `NCCCC[C@@H]1NC(=O)[C@H]2C[C@@H](C(=O)NCc3ccc(F)cc3)[C@@H](c3ccc(O)cc3)N2C1=O`, the composite z-score in the test with Albumin (Bos taurus) was -0.135; in test [2], 0.125; in [3], -0.0531; in test [4], 0.738; in test [5], 2.18; in test [6], 0.313. Moreover, the composite z-score was 1.19 in the test on Sam68 (KHDRBS1), 0.521 in test [7] and 1.13 in test [8]. In addition, the composite Z-score in test [1] is 0.744 (inactive).

For the compound `COC(=O)[C@@]1(Cc2ccc(OC)cc2)[C@H]2c3cc(C(=O)N(C)C)n(Cc4ccsc4Br)c3C[C@H]2CN1C(=O)c1ccccc1`, the composite z-score was 0.968 in the test with Albumin (Bos taurus); 0.69 in [2]; 0.371 in test [3]; 0.898 in test [4]; 1.65 in [5]; 0.107 in test [6]. Besides, the composite z-score in the test on Sam68 (KHDRBS1) is 0.399; in [7], -0.0018; in [8] it was 0.852. For the same compound, the composite Z-score in [1] was -0.362 (inactive).

With `COC(=O)[C@]1(CO)N=C(c2ccc(OCCCO)cc2)O[C@@H]1c1ccccc1CN=[N+]=[N-]`, the composite z-score in the test with Albumin (Bos taurus) is -0.421; in [2] it was -0.122; in test [3], -0.127; in [4] it was 0.7; in [5] it was 1.25; in test [6], 0.0153. Also, the composite z-score in the test with Sam68 (KHDRBS1) amounted to 0.363; in [7], 0.265; in [8], 0.257. Besides, the composite Z-score in [1] is 0.277 (inactive).

For the origin of these results see PubChem BioAssay.
